This is an account of results in PubChem BioAssay.

Left-right determination factor 2 (Homo sapiens), sequence (O00292 whole entry, looked up): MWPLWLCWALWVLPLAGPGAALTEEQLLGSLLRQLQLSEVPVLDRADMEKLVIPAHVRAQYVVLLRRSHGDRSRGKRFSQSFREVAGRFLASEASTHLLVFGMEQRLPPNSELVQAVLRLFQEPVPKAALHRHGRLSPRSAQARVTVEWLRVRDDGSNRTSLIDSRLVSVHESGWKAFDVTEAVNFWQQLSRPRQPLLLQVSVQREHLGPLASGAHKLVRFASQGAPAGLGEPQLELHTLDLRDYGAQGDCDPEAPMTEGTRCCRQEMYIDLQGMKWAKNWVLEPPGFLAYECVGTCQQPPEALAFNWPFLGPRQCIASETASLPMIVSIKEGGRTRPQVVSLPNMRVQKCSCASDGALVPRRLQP

One assay concerns the target Left-right determination factor 2 (Homo sapiens) (UniProt O00292). In words: small molecules binding LEFTY2 protein – biochemical, small-molecule microarray, 635 nm fluorescence scan, primary screen (AID 1110). The following applies: higher = more signal.
In turn, `CC(C)C[C@@H]1NC(=O)[C@H]2C[C@@H](C(=O)NCCCCCNC(=O)CS)[C@@H](c3cccc(OCCO)c3)N2C1=O` registered a composite z-score of 1.25. In turn, `COc1ccc(C#Cc2ccc3c(c2)[C@]2(C(=O)N3)[C@H](c3ccc(O)cc3)N3[C@H](c4ccccc4)[C@H](c4ccccc4)OC(=O)[C@H]3[C@@H]2C(=O)NC[C@H](O)c2ccccc2)cc1` registered a composite z-score of 0.0197. Regarding `O=C1OCC=C[C@H]2OC34C=CCN(c5ccc(Cl)cc5)C(=O)[C@H]3N(CCCCCCO)C(=O)[C@@H]4[C@@H]12` (some centres not stated), the composite z-score was -1.21. On the same count and under the same terms, the result for `C=CCOC(=O)[C@H]1[C@@H]2C(=O)O[C@@H](c3ccccc3)[C@@H](c3ccccc3)N2[C@@H](c2ccc(OCCOC(=O)[C@@H]3C[C@@H]4C(=O)N5CCC[C@H]5C(=O)N4[C@@H]3c3ccc(O)cc3)cc2)[C@]12C(=O)Nc1ccccc12` reads 0.677; that for `CCCC[C@H]1OB(O)C[C@H]2C1=C(C)C[C@H]1C(=O)N(Cc3ccccc3)C(=O)[C@H]12`, 0.369; that for `CCCC[C@@H]1C[C@H]1[C@@H](NC(=O)c1ccc(-c2ccccc2)cc1)c1ccc(-c2ccccc2)cc1`, 0.848. Still for that read-out and setting: the result for `COCC(=C=CC[C@@H](O)c1ccc(CO)o1)CCO` reads 0.744; that for `Cc1ccc(S[C@]2(C(=O)NCc3ccccc3)CC(=O)N(Cc3ccccc3Cl)[C@@H]2c2ccc(CO)cc2I)cc1`, -2.11. On the same count and under the same terms, under `CC=CC(O)C1C=CC2C(=O)N(c3ccccc3)C(=O)C2N1Nc1ccc(C(C)C)cc1` (configuration not stated) stands 0.363. Take `COCCOC(=O)N1C(=O)[C@@]2(c3ccccc31)[C@H](C(=O)NC[C@H](O)c1ccccc1)[C@H]1C(=O)O[C@H](c3ccccc3)[C@H](c3ccccc3)N1[C@@H]2c1ccc(OCCO)cc1`: the composite z-score stood at 0.965. `[N-]=[N+]=NCc1ccccc1C[C@@]1(C(=O)NCC(O)CO)N=C(c2ccc(OCCCO)cc2)O[C@@H]1c1ccccc1CN=[N+]=[N-]` (some centres not stated): the composite z-score is -0.88. On the same count and under the same terms, under `COc1ccc(C#Cc2ccc3c(c2)[C@]2(C(=O)N3)[C@H](C(=O)NC[C@H](O)c3ccccc3)[C@H]3C(=O)O[C@H](c4ccccc4)[C@H](c4ccccc4)N3[C@@H]2c2ccccc2OCCO)cc1` stands 0.5; under `COC(=O)[C@@]1(Cc2ccccc2)[C@H]2c3cc(C(=O)N(C)C)n(Cc4cc(C)n(C)n4)c3C[C@H]2CN1C(=O)c1ccccc1`, -0.279; under `C#CCN(C(/C=C/c1ccccc1)CO)C(C(=O)O)c1ccccc1` (configuration not stated), 0.111. On the same count and under the same terms, the result for `COc1ccc([Si](C)(C)[C@@H]2[C@@H](CCn3cc([C@H](O)c4ccccc4)nn3)O[C@]3(C(=O)N(Cc4cccc(N5CCOC5=O)c4)c4ccccc43)[C@H]2C)cc1` reads -1.47.

`Cc1ccc(S[C@]2(C(=O)O)CC(=O)N(C3Cc4ccccc4C3)[C@@H]2c2ccc(CO)cc2I)cc1` gave a composite z-score of -0.67. On the same count and under the same terms, the result for `CCOC(=O)C[C@H]1[C@H](OC(=O)c2ccc(-c3ccccc3)cc2)[C@@H](NC(=O)Cc2ccc(OC)cc2)c2cc(OCCCO)ccc2N1C(=O)c1ccc2ccccc2n1` reads 0.0394; that for `COc1ccc([Si](C)(C)[C@@H]2[C@@H](CC(=O)N(CCO)Cc3ccccc3)O[C@]3(C(=O)N(C)c4ccccc43)[C@H]2C)cc1`, 0.813. The same measure, in the same setting: the result for `O=c1cccc(C=Cc2ccccc2)o1` reads -1.31; that for `O=C1OCC=C[C@H]2OC34C=CCN(c5ccc6ccccc6c5)C(=O)[C@H]3N(CCCO)C(=O)[C@@H]4[C@@H]12` (some centres not stated), -0.842; that for `COCCOC(=O)N1C(=O)[C@@]2(c3cc(C#CC4=CCCCC4)ccc31)[C@H](C(=O)N1CCc3cc(OC)c(OC)cc3C1)[C@H]1C(=O)O[C@H](c3ccccc3)[C@H](c3ccccc3)N1[C@@H]2c1ccccc1OCCO`, 0.546. As for `COCCOC(=O)N1C(=O)[C@@]2(c3cc(C#CCC(C(=O)OC)C(=O)OC)ccc31)[C@H](c1ccccc1OCCO)N1[C@H](c3ccccc3)[C@H](c3ccccc3)OC(=O)[C@H]1[C@@H]2C(N)=O`, the composite z-score stood at 0.32. On to `CC(C)OC(=O)CC(=O)CC(O)c1ccc(C#N)cc1` (configuration not stated), for which the composite z-score was -0.461. Same read-out and setting: the result for `COC(=O)[C@@]1(Cc2ccc(OC)cc2)[C@H]2c3cc(C(=O)N(C)C)n(Cc4c(OC)[nH]cc(C)c4=O)c3C[C@H]2CN1C(=O)c1ccccc1` reads 0.464; that for `O=C1C[C@@](C(=O)NC2CC2)(c2ccc([N+](=O)[O-])cc2)[C@@H](c2ccc(CO)cc2)N1CC12CC3CC(CC(C3)C1)C2`, -0.523.

In the next assay the target is Calmodulin-1 (Homo sapiens) (UniProt P0DP23). In words: small molecules binding calmodulin-1 with EGTA – biochemical, small-molecule microarray, Cy5-labelled CALM1, profiling panel (AID 1111).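 Note: labelled calmodulin applied in Tris saline Tween buffer holding calcium plus EGTA and DTT.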 The following applies: Cy5-CALM1 binding fluorescence, higher = more signal.
For `COc1ccc([Si](C)(C)[C@@H]2[C@@H](CC(=O)N3CCC[C@H]3CO)O[C@]3(C(=O)N(C)c4c(Br)cc(C)cc43)[C@H]2C)cc1`, the composite z-score was determined as 0.207. Still for that read-out and setting: under `CN(C)CCCCCCNC(=O)[C@H]1C[C@H]2C(=O)N[C@@H](CCCCN)C(=O)N2[C@H]1c1ccc(O)cc1` stands 2.01; under `COCC(=C=CC[C@H](O)c1ccc(OCCO)cc1)C[C@H](O)c1cc(Cl)cc(Cl)c1O`, -0.281. `COc1cc(C(O)C2C=CC3C(=O)N(c4ccccc4)C(=O)C3N2Nc2ccc(C#N)cc2)cc(OC)c1OC` (configuration not stated) came in with a composite z-score of 2.23. As for `N#Cc1ccc(NN2C(C(O)c3ccc([N+](=O)[O-])cc3)C=CC3C(=O)N(c4ccccc4)C(=O)C32)cc1` (configuration not stated), the composite z-score amounted to 0.971.

With `CC(=O)NCCCC[C@@H]1NC(=O)[C@@H]2C[C@H](C(=O)NCCCCCCNC(=O)CS)[C@H](c3ccc(O)cc3)N2C1=O`, the composite z-score worked out at 0.725. Compound `CCOC(=O)C[C@H]1[C@H](OC(=O)Cc2ccc3c(c2)OCO3)[C@@H](NC(=O)c2ccc(-c3ccccc3)cc2)c2cc(OCCCO)ccc2N1C(=O)c1ccccc1` displayed a composite z-score of 0.326.

In turn, `O=C1O[C@@H](c2ccccc2)[C@@H](c2ccccc2)N2[C@@H](c3ccccc3OCCO)[C@]3(C(=O)Nc4ccc(C#CC5(O)CCCCCC5)cc43)[C@@H](C(=O)Nc3nc4ccccc4s3)[C@H]12` showed a composite z-score of 0.688.

Compound `Cc1ccccc1C(O)C1C=CC2C(=O)N(C)C(=O)C2N1N1CCCCC1` (configuration not stated) had a composite z-score of 0.8.

In the case of `COCCOC(=O)N1C(=O)[C@@]2(c3ccccc31)[C@H](C(=O)Nc1nc3ccccc3s1)[C@H]1C(=O)O[C@H](c3ccccc3)[C@H](c3ccccc3)N1[C@@H]2c1ccc(OCCO)cc1`, the composite z-score turned out to be 1.31. Same read-out and setting: under `CC(C)C[C@@H]1NC(=O)[C@H]2C[C@@H](C(=O)NCCCCCNC(=O)CS)[C@@H](c3cccc(OCCO)c3)N2C1=O` stands 0.193; under `COc1ccc(C#Cc2ccc3c(c2)[C@]2(C(=O)N3)[C@H](c3ccc(O)cc3)N3[C@H](c4ccccc4)[C@H](c4ccccc4)OC(=O)[C@H]3[C@@H]2C(=O)NC[C@H](O)c2ccccc2)cc1`, 0.199. In turn, `O=C1OCC=C[C@H]2OC34C=CCN(c5ccc(Cl)cc5)C(=O)[C@H]3N(CCCCCCO)C(=O)[C@@H]4[C@@H]12` (some centres not stated) registered a composite z-score of -0.123. Same read-out and setting: under `C=CCOC(=O)[C@H]1[C@@H]2C(=O)O[C@@H](c3ccccc3)[C@@H](c3ccccc3)N2[C@@H](c2ccc(OCCOC(=O)[C@@H]3C[C@@H]4C(=O)N5CCC[C@H]5C(=O)N4[C@@H]3c3ccc(O)cc3)cc2)[C@]12C(=O)Nc1ccccc12` stands 0.823; under `CCCC[C@H]1OB(O)C[C@H]2C1=C(C)C[C@H]1C(=O)N(Cc3ccccc3)C(=O)[C@H]12`, 0.229; under `CCCC[C@@H]1C[C@H]1[C@@H](NC(=O)c1ccc(-c2ccccc2)cc1)c1ccc(-c2ccccc2)cc1`, 0.212.

`COCC(=C=CC[C@@H](O)c1ccc(CO)o1)CCO`: the composite z-score was -0.699. Still for that read-out and setting: under `Cc1ccc(S[C@]2(C(=O)NCc3ccccc3)CC(=O)N(Cc3ccccc3Cl)[C@@H]2c2ccc(CO)cc2I)cc1` stands -0.162. In the case of `CC=CC(O)C1C=CC2C(=O)N(c3ccccc3)C(=O)C2N1Nc1ccc(C(C)C)cc1` (configuration not stated), the composite z-score was found to be 1.42.

Compound `COCCOC(=O)N1C(=O)[C@@]2(c3ccccc31)[C@H](C(=O)NC[C@H](O)c1ccccc1)[C@H]1C(=O)O[C@H](c3ccccc3)[C@H](c3ccccc3)N1[C@@H]2c1ccc(OCCO)cc1` came in with a composite z-score of 0.932. Same read-out and setting: the result for `[N-]=[N+]=NCc1ccccc1C[C@@]1(C(=O)NCC(O)CO)N=C(c2ccc(OCCCO)cc2)O[C@@H]1c1ccccc1CN=[N+]=[N-]` (some centres not stated) reads 2.11; that for `COc1ccc(C#Cc2ccc3c(c2)[C@]2(C(=O)N3)[C@H](C(=O)NC[C@H](O)c3ccccc3)[C@H]3C(=O)O[C@H](c4ccccc4)[C@H](c4ccccc4)N3[C@@H]2c2ccccc2OCCO)cc1`, 1.08.

For `COC(=O)[C@@]1(Cc2ccccc2)[C@H]2c3cc(C(=O)N(C)C)n(Cc4cc(C)n(C)n4)c3C[C@H]2CN1C(=O)c1ccccc1`, the composite z-score came out at 1.8. For `C#CCN(C(/C=C/c1ccccc1)CO)C(C(=O)O)c1ccccc1` (configuration not stated), the composite z-score is -0.238. Still for that read-out and setting: under `COc1ccc([Si](C)(C)[C@@H]2[C@@H](CCn3cc([C@H](O)c4ccccc4)nn3)O[C@]3(C(=O)N(Cc4cccc(N5CCOC5=O)c4)c4ccccc43)[C@H]2C)cc1` stands -0.13; under `Cc1ccc(S[C@]2(C(=O)O)CC(=O)N(C3Cc4ccccc4C3)[C@@H]2c2ccc(CO)cc2I)cc1`, -0.212. On the same count and under the same terms, the result for `CCOC(=O)C[C@H]1[C@H](OC(=O)c2ccc(-c3ccccc3)cc2)[C@@H](NC(=O)Cc2ccc(OC)cc2)c2cc(OCCCO)ccc2N1C(=O)c1ccc2ccccc2n1` reads 0.882; that for `COc1ccc([Si](C)(C)[C@@H]2[C@@H](CC(=O)N(CCO)Cc3ccccc3)O[C@]3(C(=O)N(C)c4ccccc43)[C@H]2C)cc1`, 0.773.

For the compound `O=c1cccc(C=Cc2ccccc2)o1`, the composite z-score was -0.471. With `O=C1OCC=C[C@H]2OC34C=CCN(c5ccc6ccccc6c5)C(=O)[C@H]3N(CCCO)C(=O)[C@@H]4[C@@H]12` (some centres not stated), the composite z-score is -0.0892.

For `COCCOC(=O)N1C(=O)[C@@]2(c3cc(C#CC4=CCCCC4)ccc31)[C@H](C(=O)N1CCc3cc(OC)c(OC)cc3C1)[C@H]1C(=O)O[C@H](c3ccccc3)[C@H](c3ccccc3)N1[C@@H]2c1ccccc1OCCO`, the composite z-score was 0.805. Consider `COCCOC(=O)N1C(=O)[C@@]2(c3cc(C#CCC(C(=O)OC)C(=O)OC)ccc31)[C@H](c1ccccc1OCCO)N1[C@H](c3ccccc3)[C@H](c3ccccc3)OC(=O)[C@H]1[C@@H]2C(N)=O`, for which the composite z-score stood at 1.25.
